Measured values as given in ChEMBL document CHEMBL3988442, “University of Dundee, Small-Polar-MMV Screening Library” (2021).
About 13,000 (27%) of roughly 48,000 compounds showed an effect of 50% or more. This is one part of the list.

Tested on: Wolbachia pipientis
Assay: Anti-Wolbachia Cell-Based Screen
Type: functional
Set-up: scale not given: in the data most compounds retested in dose-response had high values
Conditions: 5 µM

Row | Compound | Percent Effect
1 | O=C(C1CC1)N1CCC(O)(CN2CCN(c3ccccc3)CC2)C1 (configuration not stated) | 101.1%
2 | CC(OCc1ccccc1)C(=O)NC1CCN(CC(N)=O)CC1 (configuration not stated) | -2.8%
3 | Cc1nc2c(c(N3CC=CC3)n1)CCN(Cc1ccoc1)CC2 | 2.971%
4 | COc1cccc(C(O)Cn2ncc3ncccc3c2=O)c1 (configuration not stated) | -14.22%
5 | CCc1cnc(N)nc1NCCN1CCCCC1 | 1.893%
6 | CN(Cc1ccccc1-n1cccn1)c1nc(N)nc2c1CCNCC2 | 7.066%
7 | CC(C)OC(=O)N1CCC(Cc2cccc(C(N)=O)c2)C1 (configuration not stated) | 0.346%
8 | CN(C)c1cc2c(nn1)CCN(C(=O)c1cc3ccccc3o1)C2 | 1.758%
9 | Cc1oncc1C(=O)N1CC2CC1(C(=O)NCc1ccco1)C2 | -19.28%
10 | COCc1ccccc1C(=O)OCc1noc(C)n1 | 97.59%
11 | O[C@H]1[C@H](n2cc(CN3CCCC3)nn2)c2ccccc2C12CCNCC2 | -10.15%
12 | CCOC(=O)CN1CCC2(CC1)CC(=O)c1ccc3ccccc3c1O2 | 117.9%
13 | O=C(CCNS(=O)(=O)c1ccccc1)NCc1ccoc1 | -4.508%
14 | COCC1CCCCN1Cc1nc(-c2ccoc2)oc1C (configuration not stated) | 2.327%
15 | OC1(CNc2ccc(-c3nc(C4CC4)no3)cn2)CCCCC1 | 10.35%
16 | COCCn1c(=O)n(Cc2ccc(Cl)s2)c2cc(C(=O)O)ccc21 | 5.462%
17 | Cn1nc(COc2cccnc2)c2c1CCN(CC1CC1)C2.O=C(O)C(F)(F)F.O=C(O)C(F)(F)F | 110.2281%
18 | Cc1nn(C)c2nc(N(Cc3ccncc3)CC3CCCO3)sc12 (configuration not stated) | -11.41%
19 | O=C(NCc1ccco1)[C@H]1C[C@@H]2CCN(c3ccncn3)C[C@@H]2O1.O=C(O)C(F)(F)F | 48.28%
20 | CC(NC(=O)NCc1cc(Br)cs1)c1ccccn1 (configuration not stated) | 100.4%
21 | Cc1nccn1C1CCCN(C(=O)Cc2cn3ccccc3n2)C1 (configuration not stated) | 129.5%
22 | CN1CCCc2sc(C(=O)NCc3cccnc3)nc21 | -7.154%
23 | N#Cc1cccc(N2CCC(CO)(CCCc3ccccc3)CC2)n1 | -12.61%
24 | CC(C)n1cc(CN2CCCN(C(=O)c3cc(Cl)c[nH]3)CC2)cn1 | 1.101%
25 | CN1CCC(Cc2noc(-c3cccc(OCC(N)=O)c3)n2)CC1 | 14.54%
26 | Cc1cccn2c(=O)cc(CSCC(=O)Nc3nnc(C(C)C)s3)nc12 | 100.1%

Row | Compound | Percent Effect
27 | Cc1cccc2nc(C(=O)N3CCC(Nc4cccnn4)CC3)cn12 | -6.08%
28 | COc1ccc2cc(C3CN(C(=O)CN4CCCC4)CCO3)ccc2c1 (configuration not stated) | 0.8606%
29 | Cc1ncsc1CCN(C)C(=O)CN1CCOc2ccccc2C1 | 0.429%
30 | O=C1CSc2ccccc2N1Cc1noc(C2CCCO2)n1 (configuration not stated) | 108.8%
31 | CCn1cnnc1CNC(=O)C1COc2ccc(Cl)cc2C1 (configuration not stated) | -2.501%
32 | CN1N=C(C(=O)N2CCN(c3ncccc3Cl)CC2)CCC1=O | -3.997%
33 | CCn1cc(CN2CCCC3(CCC(=O)N(CCC(C)C)C3)C2)cn1 (configuration not stated) | -5.478%
34 | CC(Oc1cccc(F)c1)C(=O)N(CC(N)=O)C1CCCC1 (configuration not stated) | -28.68%
35 | O=C(Cc1ccccc1)N1CCOC(c2nc(-c3ncccn3)no2)C1 (configuration not stated) | 104.4%
36 | Cn1cc(N2C(=O)CC[C@@H]3[C@H]2CCN3CCc2ccccc2)cn1.O=C(O)C(F)(F)F.O=C(O)C(F)(F)F | 83.57%
37 | CC/C=C(/C)C(=O)NCc1ccc(OC)nc1 | -1.205%
38 | CCc1noc(C(C)SCCS(C)(=O)=O)n1 (configuration not stated) | 3.138%
39 | COc1cccc(CC(=O)N2CCc3nc(C(N)=O)sc3CC2)c1 | -1.696%
40 | Cc1cccc(CN2CCC3(CC(C(=O)NCC(C)C)=NO3)C2)c1 (configuration not stated) | 117.4%
41 | Cc1ccc(NC2CCN(C(=O)Cn3nc(C)cc3C)CC2)nn1 | -9.924%
42 | COc1ccccc1CC(=O)NCc1c(C)nc2cc(=O)[nH]n2c1C | -0.07038%
43 | CNC(=O)C1(c2cnccn2)CCCN1C(=O)c1cccc(C)n1 (configuration not stated) | 90.25%
44 | COc1cc(N2C[C@H]3CN(C(=O)c4cnccn4)C[C@H]3C2)ncn1 | 6.779%
45 | CCc1nc(C)c(CNC(=O)CCCN2CCCCC2)s1 | -7.179%
46 | CC(=O)NC1CCCc2c1[nH]c1ccc(F)cc21 (configuration not stated) | 97.09%
47 | Cc1n[nH]c2ncc(CNC3CCN(Cc4ccccn4)CC3)cc12.Cl | 0.2679%
48 | COCCNC(=O)c1cc2c(nc1O)CC(c1cccs1)CC2=O (configuration not stated) | 7.497%
49 | O=C(c1ncc[nH]1)N1CCC(Cn2cc(-c3cccc(Cl)c3)nn2)CC1 | -5.477%
50 | O=C(CCc1cccc(Cl)c1)NS(=O)(=O)Cc1ccon1 | -7.174%
51 | Cc1cnn(CC(C)NCc2csc(-c3cnn(C)c3)n2)c1 (configuration not stated) | 15.88%
52 | COc1ccc2c(c1)CC(C(=O)N(C)CCCc1cnn(C)c1)CO2 (configuration not stated) | -3.689%

Row | Compound | Percent Effect
53 | O=c1[nH]c(-c2ccncc2)ncc1-c1ccnc(N2CCOCC2)n1 | 98.38%
54 | CS(=O)(=O)N1CCC(CNc2c(Cl)cccc2C#N)CC1 | 98.55%
55 | O=S(=O)(C1CC1)N1CCC2(CC1)COC(COc1cccnc1)C2 (configuration not stated) | -3.155%
56 | CCn1nc(CC(C)C)cc1C(=O)N1CCOCC(O)C1 (configuration not stated) | 14.61%
57 | COc1cccc(F)c1C(C)NC(=O)NCc1cc(C(C)C)no1 (configuration not stated) | -6.055%
58 | CN1CCN(C(=O)CC2CCN(CCc3ccccn3)CC2)CC1 | -2.122%
59 | CN(Cc1ccc(F)cc1)C(=O)NCc1nnc2n1CCCCC2 | -12.53%
60 | CS(=O)(=O)N1CCCC(C(=O)Nc2cnn(Cc3ccc(Cl)cc3)c2)C1 (configuration not stated) | 106.8%
61 | O=C(CN1C(=O)CCC1=O)N1CCC(S(=O)(=O)Cc2ccco2)CC1 | 3.229%
62 | N[C@@H]1CC[C@@H](Nc2nccc(CCC(F)(F)F)n2)C1 | -1.257%
63 | CN(C)c1cc2c(nn1)CCN(C(=O)C1COc3ccccc3C1)C2 (configuration not stated) | -4.709%
64 | O=C1NCCN(C(=O)CCN2CCCO2)C1c1cccc(F)c1 (configuration not stated) | -39.77%
65 | Cc1nc(C)n(C2CCCN(C(=O)CCCNc3ncccn3)C2)n1 (configuration not stated) | 110%
66 | Cc1cc(CN(C)C2CCCN(c3cccnn3)C2)on1 (configuration not stated) | -2.461%
67 | CC(C)(C)c1n[nH]cc1CNC1CCC(OCC(F)(F)F)CC1.Cl (configuration not stated) | 88.78%
68 | CO[C@@H]1CO[C@@]2(CCN(C(=O)COc3ccccc3C)C2)C1 | -3.612%
69 | O=C(c1ccccn1)N1CCC(S(=O)(=O)c2ccccc2)C1 (configuration not stated) | 101.3%
70 | CC1c2ncc(CNC(=O)C3CC3)n2CCN1Cc1nccs1.O=C(O)C(F)(F)F (configuration not stated) | 120.4%
71 | CC1=NOC(C(=O)N(C)CCCn2nc(C)cc2C)C1 (configuration not stated) | 25.07%
72 | CC(=O)N(C)CC(=O)NCC1(c2cccc(C)c2)CCCC1 | -4.333%
73 | O=C1N(c2cccc(F)c2)Cc2nc(=O)[nH]n21 | -10.2%
74 | Cc1ncc(CC(=O)N2CCCC(COc3ccc(F)cc3)C2)c(=O)[nH]1 (configuration not stated) | 33.2%
75 | CN1[C@H]2CC[C@@H]1CN(C(=O)c1nnc3n1CCCC3)CC2 | 1.056%
76 | CCC(C)CS(=O)(=O)NC(=O)C1CCC1 (configuration not stated) | 4.874%
77 | O=C(CN1CCC(c2cccc(F)c2)C1)NCC(F)(F)F (configuration not stated) | -23.91%
78 | CN(CCCc1cc(-c2ccc(F)cc2)n(C)n1)CC(=O)NC(N)=O | 129.4%

Row | Compound | Percent Effect
79 | COCC1CN(Cc2ccc(C)s2)Cc2nnn(C)c21.O=C(O)C(F)(F)F (configuration not stated) | 106%
80 | CN1CC2(CCN(C(=O)c3cccnc3)CC2)c2cccc(F)c21.Cl | 104.8%
81 | Cc1ccc([C@H]2CN(C(C)C)C[C@@H]2NS(=O)(=O)N2CCOCC2)o1 | -9.511%
82 | CC(C)C1CN(C(=O)c2cc(=O)[nH]c(=O)[nH]2)CCC(=O)N1CC1CC1 (configuration not stated) | 7.498%
83 | CCN1CCN(C2CCN(Cc3nnc(C(C)(C)C)o3)CC2)C1=O | -3.577%
84 | O=C([C@H]1CC[C@@H]2[C@@H](CCN2c2ncccn2)O1)N1CCCCO1 | 84.25%
85 | CC(C)c1nc(C2CCCN(c3cnc4ccccc4n3)C2)no1 (configuration not stated) | 3.044%
86 | O=C(NCN1CCc2ccccc2C1)c1cnccn1 | -0.1611%
87 | COCC(O)CN(C)C(=O)NC1CCN(Cc2ccccn2)CC1 (configuration not stated) | 9.175%
88 | Cc1occc1CNC(=O)C1(C)CCCN1C(=O)c1ccccc1 (configuration not stated) | -1.558%
89 | CCN(CC)C(=O)CN(C)CCn1nc2ccccn2c1=O | 106.3%
90 | Cc1nc(C)n(CCNC2CCN(c3ncnc4c(C)csc34)CC2)n1 | -4.781%
91 | Cc1noc(C)c1CN1CCC2(CC1)CCN(C(=O)c1cscn1)C2.O=C(O)C(F)(F)F | -11.08%
92 | CCc1nc(C2CCCN2CC(=O)Nc2nnc(C)s2)no1 (configuration not stated) | 78.74%
93 | CC(C)S(=O)(=O)N1CCOC(CCc2ccccc2)C1 (configuration not stated) | -8.11%
94 | CCc1cnc(N2CCN(Cc3ccncc3)CC2)s1 | -22.29%
95 | CS(=O)(=O)NCc1ccc2c(c1)CCC2 | -9.378%
96 | COCc1noc(CCNC(=O)c2ccc(C3CCCO3)s2)n1 (configuration not stated) | -0.9385%
97 | CN1CCC2(CC1)CN(C)C(=O)C[C@@H]2C(F)(F)F | -12.83%
98 | Cc1cc(C)cc(C(=O)NCCCC2(C3OCCO3)CCOCC2)c1 | 11.75%
99 | Cc1csc(CNc2cnn(C(C)C)c2)n1 | 2.502%
100 | CC(=O)c1cc(CC(=O)N2CCN(S(=O)(=O)c3ccccc3)CC2)cs1 | -20.85%
101 | Cn1nc(C#N)c2c1CN(C(=O)c1c[nH]cn1)CCC2 | -11.9%
102 | CCOc1cc(/C=C/c2ncc(C(=O)O)s2)cc(Cl)c1OC | 3.266%
